# TTR transcr act – TTR transcription activation, primary screen | 92,000 tested, 1.3% active | activation, % at 16.7 µM | SH-SY5Y TTR promoter Gaussia luciferase, luminescence; 100% = recombinant luciferase protein wells | AID 1117267;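 active = activation above the mean of all tested compounds plus 3 SD, cut at about 9.5% in these data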;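 also: cells exposed to compounds for one day before reading; 0% = median of all test compound wells on the plate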
# HuH7 TTR inh – counter-screen for TTR activators: TTR transcription inhibitors in HuH7 cells; shares compounds with TTR transcr act; inhibition, % at 16.7 µM; AID 1117279; HuH7 TTR promoter-Gaussia luciferase reporter, luminescence; 1,100 tested, 4% active;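 active = average inhibition above the solvent-only control wells' mean plus 3 SD, cut at about 15% in these data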;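 also: 0% = cells with DMSO only and 100% = cells with inhibitor control FD; inhibitors lower well luminescence so higher value means more inhibition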
# TTR act confirm – confirmation of human transthyretin transcription activators. shares compounds with TTR transcr act. SHSY5Y TTR promoter Gaussia luciferase, luminescence; 100% = purified Lucia enzyme wells, no cells. activation, % at 16.7 µM. 1,100 tested, under 10 active. AID 1117280;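 active = mean activation above a set limit taken from the earlier primary screen, cut at about 11% in these data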;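 also: 0% = DMSO-treated cells and 100% = recombinant Lucia luciferase without cells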
# Numbers without * were called inactive. Many of the other results were omitted from the sample, so hits are more common in it than they were.
SMILES,TTR transcr act,others
COC(=O)c1[nH]c2cc(OC)ccc2c1NC(=O)CCN1CCN(c2cccc(C)c2C)CC1,22*,
CCc1cccc(NC(=O)CN2C(=O)NC3(CCCCCCC3)C2=O)c1,3.2,
CC(C)=CC([C@]12C[C@H](CO)N[C@@H]1Nc1ccccc12)S(=O)(=O)c1ccccc1 (some centres not stated),0.0,
CC(C)(C)C(C(=O)Oc1ccccc1)c1ccccc1 (configuration not stated),5.2,
OC(CN1CCN(c2ccccn2)CC1)Cn1c2ccc(Cl)cc2c2cc(Cl)ccc21 (configuration not stated),36.4*,HuH7 TTR inh=-6.0;TTR act confirm=0.6
CCc1nnc(NC(=O)c2cccc(S(=O)(=O)N3CCc4ccccc43)c2)s1,14.9*,HuH7 TTR inh=13.2;TTR act confirm=-0.5
COC(=O)[C@]12C[C@H](CC(=O)NCc3ccccc3)C(=O)N(CCc3ccc(OC)c(OC)c3)C1=C[C@H](C(C)C)O[C@@H]2C1CC1,0.1,
CCCCN1CCS(=O)(=O)N(Cc2cn(Cc3ccc(C)cc3)nn2)C(C(=O)OC)C1 (configuration not stated),-1.0,
Cc1c(C(=O)N2CCc3ccccc3C2)oc2ccc(S(=O)(=O)N3CCCCCC3)cc12,0.7,
O=C(COC(=O)c1cccnc1Cl)Nc1cccc(S(=O)(=O)N2CCOCC2)c1,-0.7,
O=C(Nc1ccnn1C1CCN(Cc2cccc(OCCO)c2)CC1)C1CC1,-1.2,
COC(=O)c1cc(-c2cc3ccccc3o2)c(=O)n2c1CCC2,0.7,
N/C(Cc1cccs1)=N\OC(=O)COc1ccccc1Cl,11.1*,HuH7 TTR inh=10.6;TTR act confirm=0.3
COc1ccc(C(=O)NCCCN(C)CCCNC(=O)c2ccc(OC)cc2)cc1,-1.1,
COc1ccc(CN2CCN(S(=O)(=O)c3ccccc3)CC2)c(OC)c1,2.2,
COC(=O)c1cccc(Cn2ccc3ccc(-c4ccc5ccn(C(=O)c6ccc(C)cc6)c5c4)cc32)c1,-1.9,
Cc1ccc(Cc2c(-c3ccccc3)nc3cc(C)c(Br)c(C)n23)cc1,11.7*,HuH7 TTR inh=-9.8;TTR act confirm=-0.5
COc1cc(C(=O)N2C[C@@H]3CCC[C@H]2C3)ccc1OC1CCN(C(C)=O)CC1,16.1*,HuH7 TTR inh=-8.4;TTR act confirm=0.2
COC(=O)C[C@@H]1CC[C@@H]2[C@@H](COc3ccc(NC(=O)Nc4ccc(F)cc4)cc3C(=O)N2C)O1,-1.7,
Cn1c(NC(=O)Cc2cccs2)cc(=O)n(C)c1=O,1.5,
COC(=O)c1sccc1NC(=O)Nc1cccc(OC)c1,10.0*,HuH7 TTR inh=-7.3;TTR act confirm=0.3
CC(C)[C@@H](C(=O)N1CCCC1)N1C(=O)N2CCc3c([nH]c4ccccc34)[C@@]2(C)C1=O,-2.3,
COc1ccc(C(=O)NCc2ncccc2C)cc1OC1CCN(C(C)=O)CC1,3.4,
COC(=O)[C@]12C[C@H](CC(=O)NCc3ccc(OC)c(OC)c3)C(=O)N(Cc3ccccc3)C1=C[C@H](COCc1ccccc1)O[C@@H]2C,1.7,
Cn1c(=O)c2c(nc(CN3CCN(C(=O)c4ccco4)CC3)n2CCCO)n(C)c1=O,2.0,
SMILES,TTR transcr act,others
Cc1ccnc(NC(=S)N2CCC(Nc3cccc(C(F)(F)F)c3)CC2)c1,4.6,
CC(C)C[C@H](NC1(C(=O)NCCc2c[nH]c3ccccc23)CCC1)C(=O)NCCCc1ccccc1,-1.5,
Cn1ccc2c(-c3ccc(F)cc3)cc3c(c21)C1CCC3C1 (configuration not stated),1.1,
CC(C)(C)[C@@H]1COC(=O)[C@H](Cc2ccc(F)cc2)CC/C=C\C[C@@H](CC(=O)NCCO)C(=O)N1,2.4,
C=CCOC(=O)C(CO)NC(=O)CCCC(=O)O (configuration not stated),2.1,
Cc1cccc(NS(=O)(=O)c2ccc3c(c2)NC(=O)CC(=O)N3)c1,13.2*,HuH7 TTR inh=-11.4;TTR act confirm=-1.4
CCOc1cc(OCC)cc(C(=O)N2CCC[C@H]2C(=O)N2CCC[C@H]2C(=O)NCc2ccccn2)c1,0.3,
O=C(Nc1ccc(NC(=O)c2ccccc2)c2ccccc12)c1ccccc1,-1.4,
CCOC(=O)c1c(C)[nH]c(C)c1C(=O)COC(=O)c1sccc1C,10.7*,HuH7 TTR inh=-15.6;TTR act confirm=-0.4
O=C(NC(=O)N1CCCC1)c1csnn1,2.2,
O=C(NNC(=O)C1CCCCC1)c1cnccn1,12.5*,HuH7 TTR inh=-8.6;TTR act confirm=0.1
Cc1ccc(CC(=O)NC2CCCc3ccccc32)cc1C (configuration not stated),-0.9,
Cc1cccc(C)c1NC(=O)C(c1ccccc1F)n1c(=O)c(-c2cc3ccccc3[nH]2)nc2ccccc21 (configuration not stated),-1.1,
CCCCN1C(=O)C(=O)N(CC(=O)Nc2sc(C)c(C)c2C(=O)OC)C1=O,0.7,
CCCc1ccc(C(=O)CCC(=O)O)cc1,-3.3,
O[C@H]1C[C@H](c2ccc(Cl)cc2)N(CC2CCCCC2)C[C@@H]1n1cc(C2CC2)nn1,-0.3,
O=C(Nc1ccccc1Cl)O[C@@H]1CC[C@@]23CCCN2C(=O)CCC[C@H]3C1,-2.3,
O=C1CN(C(=O)c2ccccn2)c2ccccc2N1,0.1,
Cc1ccc(CN2C(=O)N/C(=C\c3ccc(-c4ccc(C(=O)O)cc4C)o3)C2=O)cc1,10.7*,HuH7 TTR inh=-17.7;TTR act confirm=-0.5
CCOC(=O)Cn1c(=O)oc2cc(S(=O)(=O)N(CCN(C)C)Cc3ccccc3)ccc21,0.0,
COc1ccc(Cc2nnc(-c3ccccc3)o2)cc1,-1.2,
CS(=O)(=O)N1N=C(c2cccs2)CC1c1ccccc1 (configuration not stated),0.5,
COCCCN1C(=O)C(CC(=O)NC2CC2)CC(C(=O)N2CCOCC2)=C1C (configuration not stated),-0.3,
Cc1cccc(NC(=O)Nc2nc3ncccn3c2-c2ccc(F)cc2)c1,0.7,
CC(C)CNC(=S)NC(=O)c1csc([N+](=O)[O-])c1,-2.1,
SMILES,TTR transcr act,others
CNc1ccc(/C=C(\C#N)C(=O)Nc2ccccn2)cc1[N+](=O)[O-],23.0*,HuH7 TTR inh=-11.6;TTR act confirm=0.4
Cc1cc(C)n2nc(C(=O)OCC(=O)Nc3ccc4c(c3)OC(F)(F)O4)nc2n1,-1.1,
CCCC1CCC2(CC1)CCC2OC(=S)Nc1ccc(N(C)C)cc1 (configuration not stated),2.2,
Cc1nc(NCC2CCCO2)c2oc3ccccc3c2n1 (configuration not stated),0.4,
CN(Cc1cnn(-c2ccc(F)cc2)c1)C(=O)[C@H]1O[C@@H](n2cnc3c(N)ncnc32)[C@H](O)[C@@H]1O,5.5,
C/C(=N/NS(=O)(=O)c1ccc(Cl)cc1)c1ccncc1,3.6,
O=C(NCc1nc2ccccc2[nH]1)C1=C[C@H](C2CCCCC2)C[C@H](OCCCCO)O1,3.1,
O=C1NC(=O)N(C2CCCCC2)CC1Br (configuration not stated),25.0*,HuH7 TTR inh=-3.5;TTR act confirm=-0.7
Cc1noc(C)c1NC(=O)N(C)C[C@H]1OCc2cn(nn2)CCCC(=O)N([C@H](C)CO)C[C@@H]1C,1.1,
CC/C(=N\NC(=O)Cc1ccc(Br)cc1)c1cccs1,41.7*,HuH7 TTR inh=-29.2;TTR act confirm=0.1
CCCc1nc(N)c(C#N)c(-c2cccnc2)c1CC,1.7,
Cc1ccc(C)c(S(=O)(=O)Nc2nc(C)c(C(=O)Nc3ccccc3)s2)c1,1.4,
CC(=O)c1ccc(NC(=O)CSc2cn[nH]n2)cc1,0.2,
COC(=O)C[C@H]1CC[C@@H](NC(=O)Nc2ccc(C(F)(F)F)cc2)[C@@H](CO)O1,0.1,
O=C(C[n+]1ccccc1)Nc1ccccc1,-0.2,
Cc1ccc(S(=O)(=O)c2nc(-c3ccco3)oc2SCC(N)=O)cc1,-0.1,

# Screening data: PubChem, The Scripps Research Institute Molecular Screening Center
